Source: PubChem BioAssay (NCATS)
Values joined by “and” are separate entries in the source; they are usually repeats but may differ in a detail not shown here. Identical values can stand only once. Inconclusive results are not listed. Unmarked numbers belong to inactive results. Active and inactive are the calls of the source. Calls follow the shape of the dose curve; as a rule, active = well fitted curve in the direction sought with a large enough effect; inconclusive = small, poorly fitted or top-dose-only effect, or another doubt; inactive = no such curve, though single readings can be large; an effect the other way counts as inactive or inconclusive.

assay: Quantitative highthroughput screen to assess conditional lethalithy of SEM cells grown in RPMI1640 with unreated serum (RPMI+s) (AID 1963883); details: SEM B-ALL cells, CellTiter-Glo viability, 48 h; series mostly up to 45.8 µM; viability: at the top concentration; also: nearly all actives have a fitted effect of over 35% in size;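 as to viability: 100% = DMSO wells and 0% = empty wells without cells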
Summary of the method: (§1)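 Each medium arm—HPLM with 10% dialyzed FBS, or RPMI1640 with 5 mM glucose and 10% untreated or dialyzed FBS—was screened against an 11-point, 3-fold compound titration for 48 h at 37 °C, with CellTiter-Glo luminescence as endpoint.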
Potency is read from the fitted curve at half-maximal effect.

SMILES	viability	Potency
Nc1c2c(nc3ccccc13)CCCC2	88%	–
CCCCc1ccc2nc(NC(=O)OC)[nH]c2c1	–	0.059 µM (active)
CN(Cc1cnc2nc(N)nc(N)c2n1)c1ccc(C(=O)N[C@@H](CCC(=O)O)C(=O)O)cc1	–	1.05 µM (active)
N=C(N)c1ccc2cc(OC(=O)c3ccc(N=C(N)N)cc3)ccc2c1	92.7%	–
CC(C)NCC(O)COc1ccc(CCOCC2CC2)cc1 (stereo unspecified)	115%	–
Nc1ncn([C@H]2C[C@H](O)[C@@H](CO)O2)c(=O)n1	–	2.64 µM (active)
CC12CC3CC(C)(C1)CC(N)(C3)C2	108%	–
O=C1NC(O)CCN1[C@@H]1O[C@H](CO)[C@H](O)[C@H]1O (stereo partly specified)	120%	–

assay: Quantitative highthroughput screen to assess conditional lethalithy of SEM cells grown in RPMI1640 with dialyzed fetal bovine serum (RPMI+ds) (AID 1963884); details: SEM B-ALL cells, RPMI+dialyzed FBS, CellTiter-Glo viability, 48 h; series mostly up to 45.8 µM; viability: at the top concentration; also: nearly all actives have a fitted effect of over 35% in size;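 as to viability: 100% = DMSO control wells and 0% = empty wells without cells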
Summary of the method: as §1

SMILES	viability	Potency
Nc1c2c(nc3ccccc13)CCCC2	96.9%	–
CCn1cc(C(=O)O)c(=O)c2ccc(C)nc21	–	5.9 µM (active)
CCCCc1ccc2nc(NC(=O)OC)[nH]c2c1	–	0.0418 µM (active)
O=C(CO)N1CCC(c2[nH]nc(-c3ccc(Cl)cc3)c2-c2ccncn2)CC1	–	13.2 µM (active)
CN(Cc1cnc2nc(N)nc(N)c2n1)c1ccc(C(=O)N[C@@H](CCC(=O)O)C(=O)O)cc1	–	0.0833 µM (active)
N=C(N)c1ccc2cc(OC(=O)c3ccc(N=C(N)N)cc3)ccc2c1	83.7%	–
CC(C)NCC(O)COc1ccc(CCOCC2CC2)cc1 (stereo unspecified)	101%	–
CC12CC3CC(C)(C1)CC(N)(C3)C2	97.5%	–
O=C1NC(O)CCN1[C@@H]1O[C@H](CO)[C@H](O)[C@H]1O (stereo partly specified)	94.8%	–

assay: Cellular viability qHTS for adrenocortical cancer (ACC) cell line SW-13 (AID 1963989); details: SW-13 ACC cells viability, CellTiter-Glo, 48 h; activity (max response): stronger effect = lower value; also: nearly all actives have a fitted effect of over 65% in size;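 as to activity (max response): cells grown in serum-free medium with ITS supplement; % is scaled to controls: 0 for no effect and ±100 for the full control effect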
Summary of the method: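 Viability was read as CellTiter-Glo luminescence after 48 h compound treatment (up to 46 uM final) of SW-13 cells grown serum-free; titration curves were fit with a four-parameter logistic model to give IC50 and efficacy.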

SMILES	activity (max response)	Potency
CCCCCCCC(=O)OCC(O)CO (stereo unspecified)	-7.07%	–
c1ccc2c(CC3=NCCN3)cccc2c1	1.1%	–
O=c1[nH]cnc2c1ncn2[C@@H]1O[C@H](CO)[C@@H](O)[C@H]1O	4.44%	–
CCn1cc(C(=O)O)c(=O)c2ccc(C)nc21	13.9%	–
NS(=O)(=O)c1ccc(Cl)c(S(N)(=O)=O)c1	-3.32%	–
O=c1ccc2ccccc2o1	-0.445%	–
CCCCc1ccc2nc(NC(=O)OC)[nH]c2c1	–	51.7 nM (active) and 282 nM (active)
CCN(CC)C(=O)C1CN2CCc3cc(OC)c(OC)cc3C2CC1OC(C)=O (stereo unspecified)	-2.45%	–
O=C(CO)N1CCC(c2[nH]nc(-c3ccc(Cl)cc3)c2-c2ccncn2)CC1	-7.74%	–
CCCCCCCC(=O)OCC(COC(=O)CCCCCCC)OC(=O)CCCCCCC	8.32%	–
O=C(CCCl)NCc1ccccc1	9.65%	–
CN(Cc1cnc2nc(N)nc(N)c2n1)c1ccc(C(=O)N[C@@H](CCC(=O)O)C(=O)O)cc1	–	18.4 nM (active) and 251 nM (active)
N=C(N)c1ccc2cc(OC(=O)c3ccc(N=C(N)N)cc3)ccc2c1	-32.1%	–
CCCCCCCCCCCCCCCC(=O)O	8.9%	–
Cc1ccnc(NS(=O)(=O)c2ccc(N)cc2)n1	8.12%	–
NC(=O)NC(=O)Cc1ccccc1	-0.635%	–
Cc1ncc([N+](=O)[O-])n1C	9.67%	–
CC1CCN(CCCC(=O)c2ccc(F)cc2)CC1	-0.695%	–
CC(=O)NS(=O)(=O)c1ccc(N)cc1	4.13%	–
CC(C)NCC(O)COc1ccc(CCOCC2CC2)cc1 (stereo unspecified)	-8.57%	–

SMILES	activity (max response)	Potency
OCc1cccnc1	0.385%	–
CCN(CC)CCN	6.69%	–
CC(C)CCCC(C)CCCC(C)CCCCC(C)CCCC(C)CCCC(C)C (stereo unspecified)	6.76%	–
O=C(O)c1ccccc1Nc1cc(Cl)ccc1C(=O)O	-18.2%	–
Nc1ncn([C@H]2C[C@H](O)[C@@H](CO)O2)c(=O)n1	-13% and -6.12%	–
CC(=O)OC[C@H]1O[C@@H](OC(C)=O)[C@H](OC(C)=O)[C@@H]1OC(C)=O	10.4%	–
O=c1[nH]c(=O)n([C@H]2C[C@H](O)[C@@H](CO)O2)cc1Br	-6.63%	–
CCN(CC)CC(=O)Oc1ccc(NC(C)=O)cc1	13.2%	–
O=C(Nc1ccc(Cl)cc1)Nc1ccc(Cl)c(Cl)c1	–	2.59 µM (active)
CCN(CC)C(=O)c1ccc(O)c(OC)c1	3.37%	–
CCCC(=O)O[C@]1(C(=O)CO)CC[C@H]2[C@@H]3CCC4=CC(=O)CC[C@]4(C)[C@H]3[C@@H](O)C[C@@]21C	-3.14%	–
CC1CCc2cc(F)cc3c(=O)c(C(=O)O)cn1c23 (stereo unspecified)	5.01%	–
C[N+](C)(C)CCOC(=O)CCC(=O)OCC[N+](C)(C)C	11.2%	–
CC12CC3CC(C)(C1)CC(N)(C3)C2	-3.68%	–
NCCS	16.9%	–
Oc1ccccc1C=NCc1ccccc1	6.8%	–
CN1CCN(c2ccc(OC(F)(F)F)c(Nc3ncc4c(n3)-c3c(c(C(N)=O)nn3CCO)CC4)c2)CC1	–	0.1 µM (active)
NCC1CCC(C(=O)Oc2ccc(CCC(=O)O)cc2)CC1 (stereo unspecified)	3.63%	–
O=C1NC(O)CCN1[C@@H]1O[C@H](CO)[C@H](O)[C@H]1O (stereo partly specified)	-1.6%	–
